According to PubChem BioAssay (EPA / NIEHS):
Active and inactive are the calls of the source. Rule for the calls: active = hit-call score of the fitted dose curve at least 0.9, where 1 is the maximum; inconclusive = response in the unintended direction; inactive = score below 0.9.

Assay: Tanguay_ZF_120hpf_ActivityScore_legacy: (Legacy) Oregon State University Tanguay Lab 120 Hour Post-fertilization zebrafish Assay Score for Activity (AID 2283742)
Procedure: Tanguay_ZF_120hpf_legacy is a whole embryo, multiplexed endpoint assay using zebrafish larvae exposed for 120 hours post fertilization on a 96-well plate.Tanguay_ZF_120hpf_ActivityScore_legacy is one of one assay component(s) measured or calculated from the Tanguay_ZF_120hpf_legacy assay. It is designed to make measurements of developmental malformations and mortality as detected with brightfield microscopy and combines scoring from 18 other assay components measuring more specific morphologies.Data from the assay component Tanguay_ZF_120hpf_ActivityScore_legacy was analyzed into 1 assay endpoints. This assay endpoint, Tanguay_ZF_120hpf_ActivityScore_legacy, was analyzed in the positive analysis fitting direction relative to DMSO as the negative control and baseline of activity. Using a type of morphology reporter, gain-of-signal activity can be used to understand changes in developmentals as they relate to the whole embryo. To generalize the intended target to other relatable targets, this assay endpoint is annotated to the zebrafish development intended target family, where the subfamily is embryonic morphogenesis and mortality.
Zebrafish husbandry: Tropical 5D wild-type adult zebrafish were housed in at an approximate density of 1000 per 100 gallon tank at the Sinnhuber Aquatic Research Laboratory, Oregon State University, Corvallis, OR. Each tank was kept at standard laboratory conditions of 28C on a 14-h light/10-h dark photoperiod in fish water consisting of reverse osmosis water supplemented with a commercially available salt (Instant Ocean). Spawning funnels were placed into the tanks the night prior, and embryos were collected and staged. To increase bioavailability, the chorion was enzymatically removed using pronase (63.6mg/ml, >/= 3.5U/mg, Sigma-Aldrich: P5147) at 4 hours post fertilization (hpf) using a custom automated dechorionator.Chemical exposures: Six hpf dechorionated embryos were placed 1 embryo per well in a 96-well plate prefilled with 90 ul of EM using automated embryo placement systems (AEPS). Ten microliters of each row of dilution plate 2 was added to 2 exposure plates. The final DMSO concentration used was 0.64% (vol/vol). Thirty-two embryos were also exposed to 5uM trimethyltin chloride (positive control). Plates were sealed to prevent evaporation and foil covered to reduce light exposure and kept in a 28C incubator. Embryos were statically exposed until 120 hpf. At 24 hpf, embryos were assessed for photomotor response using a custom photomotor response analysis tool (PRAT) and for developmental toxicity endpoints (MO24: mortality at 24 hpf, DP: developmental progression, SM: spontaneous movement, and NC: notochord distortion). At 120 hpf, locomotor activity was measured using Viewpoint Zebralab and assessed for 18 endpoints. Zebrafish acquisition and analysis program (ZAAP), a custom program designed to inventory, acquire, and manage zebrafish data, was used to collect developmental endpoints as either present or absent (i.e., binary responses were recorded). If mortality occurred for an embryo (at either 24 or 120 hpf), the non-mortality endpoints were not measured.

Row | SMILES | outcome | AC50
1 | CCOP(=S)(OCC)OC(Cl)C(Cl)(Cl)Cl (stereo not given) | inactive | 
2 | CC(=NC#N)N(C)Cc1ccc(Cl)nc1 | inactive | 
3 | CCCCSP(=O)(SCCCC)SCCCC | inactive | 
4 | CCCCN(CC)c1c([N+](=O)[O-])cc(C(F)(F)F)cc1[N+](=O)[O-] | inactive | 
5 | CN(C)[C@@H]1C(=O)C(C(N)=O)=C(O)[C@@]2(O)C(=O)C3=C(O)c4c(O)cccc4[C@@](C)(O)[C@H]3[C@H](O)[C@@H]12 | inactive | 
6 | CSC1=N[C@@](C)(c2ccccc2)C(=O)N1Nc1ccccc1 |  | 37.6 µM (active)
7 | Cc1nn(-c2cc(NS(C)(=O)=O)c(Cl)cc2Cl)c(=O)n1C(F)F | inactive | 
8 | COc1cccc(C(=O)NN(C(=O)c2cc(C)cc(C)c2)C(C)(C)C)c1C | inactive | 
9 | FC(F)C(F)(F)OCC(Cn1cncn1)c1ccc(Cl)cc1Cl (stereo not given) |  | 0.00154 µM (active)
10 | COP(=O)(OC)OC(Br)C(Cl)(Cl)Br (stereo not given) | inactive | 
11 | CCc1cccc(C)c1N(C(=O)CCl)C(C)COC (stereo not given) | inactive | 
12 | CCOC(=O)COc1cc(-c2nn(C)c(OC(F)F)c2Cl)c(F)cc1Cl | inactive | 
13 | CCC(CC)Nc1c([N+](=O)[O-])cc(C)c(C)c1[N+](=O)[O-] | inactive | 
14 | CC(C)[C@H](C(=O)O[C@H](C#N)c1cccc(Oc2ccccc2)c1)c1ccc(Cl)cc1 |  | 1.53 µM (active)
15 | CON=C(C(=O)OC)c1ccccc1CON=C(C)c1cccc(C(F)(F)F)c1 | inactive | 
16 | O=[N+]([O-])c1cc(C(F)(F)F)c(Cl)c([N+](=O)[O-])c1Nc1ncc(C(F)(F)F)cc1Cl |  | 45.7 µM (active)
17 | CC1=NNC(=O)N(/N=C/c2cccnc2)C1 | inactive | 
18 | O=C(O)c1cc(Oc2ccc(C(F)(F)F)cc2Cl)ccc1[N+](=O)[O-] | inactive | 
19 | CCOP(=S)(OCC)Oc1cc(C)nc(C(C)C)n1 | inactive | 
20 | CC(Oc1cccc(Cl)c1)C(=O)O (stereo not given) | inactive | 

Row | SMILES | outcome | AC50
21 | C[Si](Cn1cncn1)(c1ccc(F)cc1)c1ccc(F)cc1 |  | 35.9 µM (active)
22 | C#CCC1=C(C)C(OC(=O)C2C(C=C(C)C)C2(C)C)CC1=O (stereo not given) | inactive | 
23 | CCc1cnc(C2=NC(C)(C(C)C)C(=O)N2)c(C(=O)O)c1 (stereo not given) | inactive | 
24 | CNC(=O)ON=C(SC)C(=O)N(C)C | inactive | 
25 | CN1COCN(Cc2cnc(Cl)s2)C1=N[N+](=O)[O-] | inactive | 
26 | CC(C)N(C(=O)SCC(Cl)=C(Cl)Cl)C(C)C | inactive | 
27 | CN(C)NC(=O)CCC(=O)O | inactive | 
28 | CCOP(=S)(OCC)Oc1ccc2c(C)c(Cl)c(=O)oc2c1 | inactive | 
29 | COc1cc(OC)nc(Sc2cccc(Cl)c2C(=O)O)n1 | inactive | 
30 | O=c1ccc(=O)[nH][nH]1 | inactive | 
31 | Cc1cc(C2CC2)nc(Nc2ccccc2)n1 |  | 62.8 µM (active)
32 | CNC(=O)ON=C(C)SC | inactive | 
33 | CC1(C(=O)Nc2ccc(O)c(Cl)c2Cl)CCCCC1 | inactive | 
34 | CC[C@H](C)[C@H]1O[C@]2(C=C[C@@H]1C)C[C@@H]1C[C@@H](C/C=C(\C)[C@@H](O[C@H]3C[C@H](OC)[C@@H](O[C@H]4C[C@H](OC)[C@@H](NC)[C@H](C)O4)[C@H](C)O3)[C@@H](C)/C=C/C=C3\CO[C@@H]4[C@H](O)C(C)=C[C@@H](C(=O)O1)[C@]34O)O2 |  | 1.49 µM (active)
35 | CCCCOC(=O)c1ccccc1C(=O)O | inactive | 
36 | CC(COc1ccc(Oc2ccccc2)cc1)Oc1ccccn1 (stereo not given) | inactive | 
37 | C#CC(C)(C)NC(=O)c1cc(Cl)cc(Cl)c1 | inactive | 
38 | CCNc1nc(Cl)nc(NC(C)(C)C#N)n1 | inactive | 
39 | COP(=O)(OC)C(O)C(Cl)(Cl)Cl (stereo not given) | inactive | 
40 | COc1ccc(C(=CC(=O)N2CCOCC2)c2ccc(Cl)cc2)cc1OC |  | 42.9 µM (active)
